These results are taken from PubChem BioAssay (EPA / NIEHS).

Activity calls are given as the source filed them. How the source made its calls: active means hit-call score of the fitted dose curve at least 0.9, where 1 is the maximum; inactive means score below 0.9.

Test [1] in a line: ATG_CRE_CIS: Attagene CIS-FACTORIAL HepG2 Assay for human cAMP Responsive Element (CRE) binding protein 3 (AID 2282926). The conditions noted are these: HepG2 CRE cis-reporter, Attagene multiplexed mRNA; actives raise or lower the signal. In a few lines: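 Readout: fluorescently labelled reporter transcripts resolved by capillary electrophoresis after RT-PCR, taken 24 h post-dosing in transfected HepG2. Endogenous transcription factor activity drives each cis-element reporter; gain or loss of signal fitted relative to DMSO control.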

Test [2] addresses CCAAT/enhancer-binding protein beta (Homo sapiens) (UniProt P17676). Nature of the test: ATG_C_EBP_CIS: Attagene CIS-FACTORIAL HepG2 Assay for human CCAAT/Enhancer Binding Protein (C/EBP) beta (AID 2282927). To be noted: HepG2 Attagene cis-factorial transcription factor reporter; actives raise or lower the signal. In a few lines:
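HepG2, transient MRTU transfection, 24 h treatment. RT-PCR plus CE fluorescence; DMSO negative control, bidirectional fit.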

A short description of test [3]: ATG_CMV_CIS: Attagene CIS-FACTORIAL HepG2 Assay for human CMV (Internal Marker) (AID 2282928).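 Further: endpoint acts as a background internal control marker rather than a target.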 To be noted: HepG2 CMV promoter reporter, transcription factor profiling; actives raise or lower the signal. In a few lines: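 24 h chemical treatment, HepG2 with transient multi-reporter transfection; RNA → oligo(dT) RT → PCR → 6-FAM extension → HpaI digest → CE fluorescence. Bidirectional fit, DMSO negative control.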

Test [4] in a line: ATG_AP_1_CIS: Attagene CIS-FACTORIAL HepG2 Assay for human Activator Protein 1 (AP-1) (AID 2282931). To be noted: HepG2 Attagene cis-factorial AP-1 reporter mRNA; actives raise or lower the signal. A digest of the protocol: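 HepG2, transient cis-reporter transfection; 24 h; readout RT-PCR/CE fluorescence; DMSO baseline, gain and loss fitted.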
The nature of test [5]: ATG_AP_2_CIS: Attagene CIS-FACTORIAL HepG2 Assay for human Activator Protein 2 (AP-2) (AID 2282932). To be noted: HepG2 AP-2 cis-reporter, Attagene transcription factor profiling; actives raise or lower the signal. A digest of the protocol:
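Read-out: fluorescent reporter mRNA via RT-PCR and capillary electrophoresis, 24 h post-dose in transiently transfected HepG2. Endogenous factors drive cis-promoter reporters; gain or loss of signal fitted bidirectionally against DMSO.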

Test [6] in a line: ATG_BRE_CIS: Attagene CIS-FACTORIAL HepG2 Assay for human Bone Morphogenetic Protein (BMP) Response Element (BRE) (AID 2282933). To be noted: HepG2 BMP response element reporter, Attagene transcription factor profiling; actives raise or lower the signal. In a few lines:
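Multiplexed cis-reporter assay, HepG2, 24 h exposure. mRNA from reporter units quantified via RT-PCR/CE; DMSO baseline; bidirectional curve fit.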

The target in test [7] is Retinoic acid receptor alpha (Homo sapiens) (UniProt P10276). The experiment in a line: ATG_DR5_RAR_CIS: Attagene CIS-FACTORIAL HepG2 Assay for human Retinoic Acid Receptor Alpha (RARE), DR5 submotif (AID 2282934).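 On AC50: reporter responds to endogenous RAR alpha beta and gamma in HepG2 not RARA alone.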 To be noted: HepG2 Attagene cis-factorial RARE DR5 reporter, mRNA; actives raise or lower the signal. In a few lines:
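After 24 h of chemical exposure, transiently transfected HepG2 cells were lysed for total RNA; the DR5-regulated reporter transcript was quantified via RT-PCR and capillary electrophoresis, with activity fitted bidirectionally against DMSO.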

Test [8] has as its target Aryl hydrocarbon receptor (Homo sapiens) (UniProt P35869). The experiment in a line: ATG_Ahr_CIS: Attagene CIS-FACTORIAL HepG2 Assay for human Aryl Hydrocarbon Receptor (Ahr) (AID 2282930). To be noted: HepG2 AhR cis-factorial reporter transcription; actives raise or lower the signal. A digest of the protocol:
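Endogenous factor activity is tracked through cis-promoter reporter units transfected into HepG2 cells. Transcript levels at 24 h are read by fluorescent RT-PCR and capillary electrophoresis, with activity in either direction scored relative to DMSO.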

A short description of test [9]: ATG_DR4_LXR_CIS: Attagene CIS-FACTORIAL HepG2 Assay for human Liver X Receptor (LXR), DR4 submotif (AID 2282929). The conditions noted are these: HepG2 Attagene DR4 cis-reporter, mRNA transcription; actives raise or lower the signal. In a few lines: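 Total RNA from 24 h-treated, MRTU-transfected HepG2 cells underwent reverse transcription, PCR, fluorescent primer extension and restriction digestion before capillary electrophoresis. Both increases and decreases in reporter signal were fitted against DMSO.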

Retinoic acid receptor alpha (Homo sapiens), sequence (P10276 whole entry, looked up): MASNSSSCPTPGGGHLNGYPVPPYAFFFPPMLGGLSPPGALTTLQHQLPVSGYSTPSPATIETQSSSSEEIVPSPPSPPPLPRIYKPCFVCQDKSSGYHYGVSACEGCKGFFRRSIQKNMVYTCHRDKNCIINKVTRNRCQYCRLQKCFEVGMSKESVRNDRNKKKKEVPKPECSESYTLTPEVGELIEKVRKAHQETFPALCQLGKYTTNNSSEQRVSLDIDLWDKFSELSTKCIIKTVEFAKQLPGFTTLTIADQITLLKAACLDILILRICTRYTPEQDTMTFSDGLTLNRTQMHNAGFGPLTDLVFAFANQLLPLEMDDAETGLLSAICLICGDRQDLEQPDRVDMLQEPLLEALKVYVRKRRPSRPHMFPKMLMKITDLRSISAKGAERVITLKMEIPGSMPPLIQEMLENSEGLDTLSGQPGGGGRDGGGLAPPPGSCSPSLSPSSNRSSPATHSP
CCAAT/enhancer-binding protein beta (Homo sapiens), sequence (P17676 whole entry, looked up): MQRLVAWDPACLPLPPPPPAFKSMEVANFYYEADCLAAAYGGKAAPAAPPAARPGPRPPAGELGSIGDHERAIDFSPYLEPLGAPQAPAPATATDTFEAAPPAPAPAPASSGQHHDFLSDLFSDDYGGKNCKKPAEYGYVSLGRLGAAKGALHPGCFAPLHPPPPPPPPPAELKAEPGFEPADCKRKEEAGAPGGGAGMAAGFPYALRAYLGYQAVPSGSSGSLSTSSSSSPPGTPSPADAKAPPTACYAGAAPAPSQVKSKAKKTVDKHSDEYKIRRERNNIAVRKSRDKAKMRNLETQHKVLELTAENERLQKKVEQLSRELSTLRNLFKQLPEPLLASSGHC
Aryl hydrocarbon receptor (Homo sapiens), sequence (P35869 whole entry, looked up): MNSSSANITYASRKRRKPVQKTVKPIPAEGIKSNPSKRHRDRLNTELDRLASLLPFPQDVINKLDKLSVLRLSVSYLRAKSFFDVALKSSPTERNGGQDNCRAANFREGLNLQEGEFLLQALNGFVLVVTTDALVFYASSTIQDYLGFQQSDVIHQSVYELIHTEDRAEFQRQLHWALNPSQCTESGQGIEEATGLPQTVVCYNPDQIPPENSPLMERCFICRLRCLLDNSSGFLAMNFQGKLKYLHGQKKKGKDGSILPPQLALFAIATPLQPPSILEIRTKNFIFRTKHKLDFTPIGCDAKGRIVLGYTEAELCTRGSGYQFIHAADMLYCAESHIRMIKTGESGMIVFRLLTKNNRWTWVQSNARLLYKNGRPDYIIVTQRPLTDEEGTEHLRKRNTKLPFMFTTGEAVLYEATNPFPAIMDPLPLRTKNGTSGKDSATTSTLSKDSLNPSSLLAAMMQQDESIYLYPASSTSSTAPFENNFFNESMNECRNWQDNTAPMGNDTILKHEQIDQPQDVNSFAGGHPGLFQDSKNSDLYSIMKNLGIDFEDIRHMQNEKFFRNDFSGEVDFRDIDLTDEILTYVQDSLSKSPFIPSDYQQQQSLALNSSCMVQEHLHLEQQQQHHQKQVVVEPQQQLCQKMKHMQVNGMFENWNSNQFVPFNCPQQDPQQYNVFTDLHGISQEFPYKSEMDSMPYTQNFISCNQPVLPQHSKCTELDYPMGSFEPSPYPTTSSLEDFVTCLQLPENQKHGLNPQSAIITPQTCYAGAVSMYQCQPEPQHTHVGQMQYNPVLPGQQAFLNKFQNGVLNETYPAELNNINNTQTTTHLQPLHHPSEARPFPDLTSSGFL

Consider `CCCCOCCOC(=O)c1ccccc1C(=O)OCCOCCCC`, for which the compound was called inactive in test [1], in [2], in test [3], in test [4], in test [5] and in test [6]. Also, the compound was classed as inactive in test [7].

For the compound `CCCC1CCOC(C)S1` (stereo not drawn), the compound was classed as inactive in test [1], in [2], in test [3], in [8], in [4] and in test [5]. Besides, the call in [6] was inactive.

In the case of `Nc1ccn([C@H]2CC[C@@H](CO)O2)c(=O)n1`, the compound was classed as inactive in test [1], in test [2], in test [3] and in test [6].

Turning to `CCCCCCCC(=O)N(C)C`, the compound was classed as inactive in test [1], in test [2], in test [3], in test [4], in test [5] and in test [6]. Moreover, the compound was classed as inactive in test [7].

For `CCO[Si](CC)(OCC)OCC`, the outcome in test [1], in test [2], in test [3], in test [4], in [5] and in test [6] was inactive. Besides, the result in [7] was inactive.

Usually AC50 stands for the concentration giving half of the maximal activity seen. As to `CN1CCc2cccc3c2[C@H]1Cc1ccc(O)c(O)c1-3`, the outcome in [1], in test [2] and in test [6] was inactive. The AC50 in test [3] was 5.76 µM (active); in [7], 1.67 µM (active).

As to `O=C1OC2(c3ccc(O)cc3Oc3cc(O)ccc32)c2ccccc21`, the compound was classed as inactive in test [1], in test [2], in [3], in test [4], in [5] and in [6]. Further, the AC50 in test [8] was 25.9 µM (active).

For `COc1ccc(C(C)=O)cc1`, the outcome in test [1], in test [2], in test [3], in [8], in test [4] and in test [5] was inactive. Also, the compound was called inactive in [6] and in [7].

Take `O=C(O)c1cc2ccccc2cc1O`: the outcome in test [1], in test [2], in test [3], in test [4], in test [5] and in [6] was inactive. Besides, the compound was called inactive in test [7]. Moreover, the AC50 in test [8] is 4.5 µM (active).

Turning to `O=C(O)c1ccco1`, the compound was classed as inactive in [1], in test [2], in [3], in test [8], in [4] and in test [5]. Besides, the compound was classed as inactive in [6].

Turning to `Nc1ccc(O)c(N)c1`, the compound was called inactive in test [1], in [2], in test [3], in test [4] and in test [7]. Besides, in test [6], the AC50 was 42.2 µM (active).

With `CCCCOCC(C)OCC(C)O` (stereo not drawn), the call in [1], in test [2], in [3], in test [8], in [4] and in [5] was inactive. The compound was classed as inactive in [6].

Consider `C=COCC1CCC(COC=C)CC1` (stereo not drawn), for which the outcome in [1], in test [2], in [3], in test [8], in test [4] and in test [5] was inactive. Moreover, in test [6], the compound was classed as inactive.

Take `CC(C)N1C(=O)c2ccccc2C1=O`: the outcome in test [1], in [2], in test [3], in [8], in test [4] and in test [5] was inactive. Also, the outcome in test [6] was inactive.

Regarding `CCC(CC)CO`, the result in test [1], in [2], in test [3], in [8], in test [4] and in [5] was inactive. Moreover, the compound was called inactive in [6].

With `CC(=O)CCc1ccc(O)cc1`, the call in test [1], in [2], in [3], in [9] and in [6] was inactive.

Consider `COc1ccccc1O`, for which the compound was called inactive in [1], in test [2], in test [3], in [4], in [5] and in [6].

Regarding `C=C(C)C(=O)OCCC(C)OC(=O)C(=C)C` (stereo not drawn), the compound was classed as inactive in test [1], in [2], in [3], in test [9], in test [5] and in test [6]. For the same compound, in test [7], the call was inactive.

As to `O=C(O)c1ccc(C(=O)O)c(C(=O)O)c1`, the compound was classed as inactive in test [1], in [2], in [3], in test [8], in test [4] and in [5]. Moreover, the outcome in test [6] and in test [7] was inactive.

For the compound `NS(=O)(=O)c1cc(C(=O)O)c(NCc2ccco2)cc1Cl`, the call in test [1], in test [2], in test [3], in test [8], in test [4] and in [5] was inactive. Besides, the outcome in [6] and in test [7] was inactive.

As for `CC(=O)c1cccnc1`, the compound was classed as inactive in test [1], in [2], in test [3], in test [8], in test [4] and in [5]. Also, the result in [6] was inactive.

For `CCCCN(CCO)CCO`, the result in test [1], in test [2], in test [9], in test [8], in test [4] and in test [5] was inactive. The call in test [6] was inactive.

`CCOCC(C)O` (stereo not drawn): the compound was called inactive in test [1], in [2], in [3], in test [8], in [4] and in test [5]. Moreover, the compound was classed as inactive in test [6].

As for `CC(CO)(CO)[N+](=O)[O-]`, the compound was called inactive in [1], in test [2], in test [8], in test [5] and in [6].

On to `c1ccc(Cc2ccccc2)cc1`, for which the outcome in test [1], in [3], in test [9], in [8], in test [4] and in test [5] was inactive. Moreover, the result in test [6] was inactive.

As for `CC(C)C(=O)OCC=Cc1ccccc1`, the outcome in [1], in test [2], in test [5] and in test [6] was inactive.

`[Cl][Dy]([Cl])[Cl]`: the outcome in test [1], in test [2], in [9], in test [8], in test [5] and in [6] was inactive.

Turning to `OCC=Cc1ccccc1`, the call in test [1], in test [2], in [9], in test [4], in test [5] and in [6] was inactive.

For the compound `CC(C)(C)c1ccc(S)cc1`, the outcome in [1], in test [3], in test [9], in test [8], in test [4] and in [5] was inactive. In test [6], the result was inactive.

In the case of `O=C(OCc1ccccc1)c1ccccc1O`, the outcome in test [1], in test [2], in test [5] and in [7] was inactive. The AC50 in test [9] was 55.1 µM (active); in test [8], 61.9 µM (active); in [6] it was 133 µM (active).

For `CC(C)=CCCC(C)=CC(=O)O`, the outcome in test [1], in test [2], in test [8], in test [5] and in test [6] was inactive.
